Test results taken from PubChem BioAssay AID977624 (Broad Institute, 2014).
Hit rate of the full screen: of about 1,800 compounds, fewer than 10 were called active. Inconclusive results (about 44%) are left out.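 How the source made its calls: active means compound lowering the normal-ribosome reporter at least twice as much as the humanized-ribosome reporter, growth loss under a set limit; inconclusive means no clear call, values can overlap the other calls; inactive means the rest.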 Only a sample is shown.

Assay: wild-type E. coli growth inhibition versus h34 humanized strain – h34 mutant RFP, wild-type GFP, cherry-pick, dose response (AID 977624)
Conditions: fluorescence, 24 h; series mostly up to 50 µM

outcome, inactive:
Cc1cccc(C)c1Nc1ncnc2ccccc12
Cc1ccc(-c2n[nH]c(S(C)(=O)=O)c2C#N)cc1
C=CCN(c1ccccc1)S(=O)(=O)c1cccc2cccnc12
Cc1nn(Cc2cccc(F)c2)c(C)c1NC(=O)c1c(Cl)cnn1C
COc1ccc(NC(=O)CCC(=O)c2cccs2)cc1S(=O)(=O)Nc1ccc(Cl)cc1
C[C@@H]1CN([C@H](C)CO)C(=O)CCCn2nncc2CO[C@@H]1CN(C)C(=O)Nc1ccc(C(F)(F)F)cc1
COc1ccccc1OCC(=O)Nc1ccc(S(=O)(=O)N2CCCCCC2)cc1
CN(C)CCCN(C(=O)CCSc1ccccc1)c1nc2cc3c(cc2s1)OCO3
CCCC(=O)N(CCc1ccc(OC)cc1)Cc1nc2ccccc2c(=O)[nH]1
Cc1ccc(NC(=O)c2c(C)noc2-c2snnc2C)cc1
COC(=O)c1sc(C(C)(C)C)cc1CS(=O)(=O)c1ccc(Cl)cc1
CCc1ccc(NC(=O)COC(=O)CCCC2=NS(=O)(=O)c3ccccc3N2)cc1
CCn1c(-c2ccccc2Cl)nn(CC(=O)Nc2ccccc2OC)c1=S
C[C@@H]1CCCCO[C@@H](CN(C)C)[C@@H](C)CN([C@@H](C)CO)C(=O)c2cc(NC(=O)Nc3cccc4ccccc34)ccc2O1
CC(C)CNc1nc(S(=O)(=O)c2ccccc2)c(Cl)s1
Cc1ccc(-c2nc(CN3CCCCC3c3cccc(F)c3)c(C)o2)o1 (centres undefined)
CCOC(=O)c1c(C)nsc1NCc1ccccc1
CC(C)CN1C(=O)c2ccc(C(=O)Nc3ccncc3)cc2C1=O
COc1cccc(C(NC(C)=O)c2nc(-c3ccccc3OC)cs2)c1 (centres undefined)
Cc1cccc(-c2ccc([C@H]3[C@H]4CN(S(=O)(=O)c5ccccc5C)CCCCN4[C@H]3CO)cc2)c1
CC(=O)Nc1cccc(NC(=O)CSc2ccc(-c3cccnc3)nn2)c1
CCOC(=O)c1cc(-c2ccc(OC)cc2)n[nH]1
CCN(CC)CCN(C(=O)c1ccc2c(c1)OCCO2)c1nc2c(Cl)cccc2s1
CN(C)Cc1nc2ccccc2c(=O)n1Cc1nc(-c2cccc([N+](=O)[O-])c2)cs1
COc1cccc(NC(=O)COC(=O)Cc2ccccc2[N+](=O)[O-])c1
CCOC(=O)Cc1nnc(NC(=O)CSc2nc3ccccc3[nH]2)s1
O=C(O)CCCCCCCCc1cn(CC2CCCCC2)nn1
O=C(Nc1ccncc1)c1ccc(S(=O)(=O)Nc2ccccc2)cc1
Cc1cccc(OCCC(=O)Nc2ccc(F)c(F)c2)c1
CCN(CC(=O)Nc1cccc(C#N)c1)CC(=O)Nc1cccc(OC)c1
C=C(C)Cn1c(=O)c2c(nc3n2CC(C)CN3Cc2ccccc2)n(C)c1=O (centres undefined)
O=S1(=O)N[C@H](Cc2ccccc2)COc2cccc(N3CCC[C@H]3CO)c21
Cc1ccccc1-n1ncc2c1CC(C)(C)CC2NC(=O)CCN1Cc2ccccc2C1=O (centres undefined)
O=C(Nc1ccc2c(c1)OCO2)c1cccc(S(=O)(=O)N2CCCC2)c1
CCOc1ccccc1NC(=O)c1ccc2ccccc2c1
CC(=O)c1c(C)nn(CC(O)COc2ccc3c(c2)CCC3)c1C (centres undefined)
Cn1nc(C(C)(C)C)c([N+](=O)[O-])c1C(=O)Nc1ccc(Br)cc1
COc1ccccc1C(=O)COC(=O)c1cccs1
Nc1nc(Nc2ccccc2F)nc(N2CCOCC2)c1[N+](=O)[O-]
O=C(c1cc(S(=O)(=O)N2CCOCC2)ccc1Cl)N1CCc2ccccc2C1
CSc1nc2nc3c(cc2c(=O)n1-c1ccccc1C)CCCC3
Cc1cc([N+](=O)[O-])nn1CC(=O)Nc1cc(F)ccc1F
Nc1ccccc1Sc1ccc(C(F)(F)F)cc1[N+](=O)[O-]
Cc1noc(C)c1COc1cccc(C(=O)N2CCc3ccccc32)c1
CCCc1nc2oc3c(NCCCN(C)C)ncnc3c2c2c1CCCC2
O=C(c1ccc2c(c1)CCN2S(=O)(=O)c1ccccc1)N1CCN(c2ccccc2)CC1
O=C(O)c1ccc(-c2nc(-c3ccccc3)cs2)cc1
CCc1ccc2nc(N(CCCN(C)C)C(=O)c3ccc4c(c3)OCCO4)sc2c1
Nc1ncncc1-c1ccc(Cl)cc1
CC(=O)Nc1ccc(S(=O)(=O)Nc2cccc(-c3nc4cc(C)ccc4o3)c2)cc1
OCCN(Cc1ccccc1)Cc1ccc(F)c(F)c1
COC(=O)c1ccccc1NC(=O)c1ccc2c(c1)CC(C)O2 (centres undefined)
O=C(CN1CCCCC1)Nc1ccccc1-c1ccccc1
Cc1cc(C(=O)OCC(=O)Nc2cccc(S(N)(=O)=O)c2)c2ccccc2n1
COc1cccc(S(=O)(=O)N2CCCCN3[C@H](CO)[C@H](c4ccc(C#CC(C)C)cc4)[C@@H]3C2)c1
Cc1sc(NC(=O)CN2CCOCC2)nc1-c1ccc2c(c1)CCN2S(=O)(=O)c1ccccc1
Cc1ccc2nc(SCC(=O)c3ccc4c(c3)NC(=O)CO4)[nH]c2c1
COc1cccc(NC(=O)CN(C)CC(=O)Nc2ccc(Br)cc2)c1
COc1ccc(S(=O)(=O)N(C)C)cc1NC(=O)c1ccc2c(c1)NC(=O)C(C)S2 (centres undefined)
COc1cc(-c2cc3nc(NCCc4ccncc4)ccn3n2)cc(OC)c1OC
N#Cc1ccc(OCC(=O)N2CCN(S(=O)(=O)c3ccc(Cl)s3)CC2)cc1
Cc1ccc(NC(=O)c2ccc([N+](=O)[O-])o2)c(C)c1
COc1ccc(Cn2c(=O)c3[nH]cnc3n(-c3ccc(C)cc3)c2=O)cc1
S=C1SCN(Cc2cccnc2)CN1Cc1ccccc1
CCOc1ccc(CCNC(=O)CCn2ccc3cc(S(=O)(=O)N4CCCC4)ccc32)cc1
O=C(c1ccc(N2CCCCC2)c([N+](=O)[O-])c1)N1CCN(c2ccccn2)CC1
CN(C(=O)COc1ccccc1C(=O)NCCOc1ccccc1)c1ccccc1
CN(C(=O)c1ccc(F)cc1)c1ccc(OCC(=O)Nc2ccccc2C(=O)O)cc1
CC(CCC(=O)O)C1CC[C@@]2(C)C3C(=O)CC4C(C)(C)C(O)CC[C@]4(C)C3C(=O)C[C@]12C (some centres undefined)
CCOc1ccc2nc(SCC(=O)Nc3cccc(S(=O)(=O)NC4=NCCCCC4)c3)[nH]c2c1
COc1ccc(-c2nnc(COc3ccc(Br)cc3C)o2)cc1
Cc1cccc(C)c1-n1nnnc1C1(C)CCC(=O)N1Cc1cccs1 (centres undefined)
CCCC(=O)Nc1sc2c(c1C(=O)Nc1ccccn1)CCCC2
COc1ccc(NC(=O)c2cccs2)cc1C(=O)N1CCN(c2ccccc2)CC1
CC(C)Nc1nnc(SCC(=O)Nc2sccc2C#N)s1
COc1cc(NC(=O)c2ccc(Cl)cc2)c(OC)cc1NC(=O)CN1CCCCC1
CN(C)CCCN(C(=O)COc1ccc(Cl)cc1)c1nc2ccc(F)cc2s1
Cc1cccc(CSCC(=O)N2CCN(S(=O)(=O)c3ccccc3C#N)CC2)c1
COc1cc(OC)cc(C(=O)Nc2ccc(C(=O)Nc3ccccc3OC)cc2)c1
CC(C)Oc1ccc(C(=O)Nc2cccc3cccnc23)cc1
CC(C)CC#Cc1ccc2c(c1)O[C@@H](CN(C)Cc1ccccn1)[C@H](C)CN([C@H](C)CO)S2(=O)=O
CCCC(=O)Nc1cccc(C(=O)Nc2ccccc2OCC)c1
CC(C)(Nc1ccccc1)C(=O)c1ccccc1
COC(=O)c1ccccc1OCCOCCOc1cccc2ccc(C)nc12
Nc1ccccc1Nc1ccc([N+](=O)[O-])cc1[N+](=O)[O-]
Cc1ccccc1CSc1nnc(-c2ccncc2)o1
O=C(CCNc1cccc(Cl)c1)c1cccs1
C[C@@H]1CCCCO[C@@H](CN(C)C)[C@@H](C)CN([C@H](C)CO)C(=O)c2cc(NC(=O)Nc3cccc4ccccc34)ccc2O1
Cc1ccc(C2NC(c3ccc(C)cc3)C(C)C(=O)C2C)cc1 (centres undefined)
Cc1ccc(-c2c[n+](CC(=O)OCc3ccccc3)c3n2CCC3)cc1
Cc1noc(C)c1NC(=O)Nc1ccc2c(c1)C(=O)N([C@@H](C)CO)C[C@H](C)[C@H](CN(C)C(=O)Nc1ccc3c(c1)OCO3)OCCCC[C@H](C)O2
COc1ccc(-c2cc(C(=O)N(C)CCc3ccc(OC)c(OC)c3)c3ccccc3n2)cc1
c1ccc(Sc2ncnc3ccccc23)cc1
Cc1nc(SCC(=O)Nc2ccc3c(c2)OCCO3)nc(C)c1C
CCCN(Cc1ccco1)S(=O)(=O)c1ccc(OC)c(OC)c1
CCOC(=O)c1cc(C)nc(N2CCCCC2)c1C#N
Cn1cc(CN2CCCC(C(=O)c3cccs3)C2)c(-c2cccc(Cl)c2)n1 (centres undefined)
Nc1nc(-c2cc(-c3ccccc3)no2)cs1
Cc1cccc(C(=O)NCC(=O)NCCSc2ccc(Br)cc2)c1
N#CCC(=O)Nc1ccc(C(=O)OCC(=O)Nc2ccc3ccccc3c2)cc1
CCOc1cc(/C=C(\CC(=O)O)c2nc3ccccc3s2)ccc1OC
COc1ccc(-c2nc3ccc(Cl)cn3c2Cc2cccc(F)c2)cc1OC
COC(=O)c1sccc1NC(=O)Cn1nnc(-c2ccccc2C)n1
CCOc1ccc2nc(NC(=O)CSc3nc(SC)ns3)sc2c1
